Measurements from PubChem BioAssay (EPA / NIEHS).
Results filed as inconclusive are left out. The source made the active and inactive calls. The calls were made as follows: active = hit-call score of the fitted dose curve at least 0.9, where 1 is the maximum; inconclusive = response in the unintended direction; inactive = score below 0.9.

Columns and labels:
[1] = target: human Raf-1 Proto-Oncogene, serine/threonine Kinase (RAF1), RAF1 (gene 5894) (UniProt P04049); assay: NVS_ENZ_hRAF1: NovaScreen (NVS) Enzymatic Assay for human Raf-1 Proto-Oncogene, serine/threonine Kinase (RAF1) (AID 2283216)
human Raf-1 Proto-Oncogene, serine/threonine Kinase (RAF1), RAF1 (gene 5894), sequence (P04049 whole entry, looked up): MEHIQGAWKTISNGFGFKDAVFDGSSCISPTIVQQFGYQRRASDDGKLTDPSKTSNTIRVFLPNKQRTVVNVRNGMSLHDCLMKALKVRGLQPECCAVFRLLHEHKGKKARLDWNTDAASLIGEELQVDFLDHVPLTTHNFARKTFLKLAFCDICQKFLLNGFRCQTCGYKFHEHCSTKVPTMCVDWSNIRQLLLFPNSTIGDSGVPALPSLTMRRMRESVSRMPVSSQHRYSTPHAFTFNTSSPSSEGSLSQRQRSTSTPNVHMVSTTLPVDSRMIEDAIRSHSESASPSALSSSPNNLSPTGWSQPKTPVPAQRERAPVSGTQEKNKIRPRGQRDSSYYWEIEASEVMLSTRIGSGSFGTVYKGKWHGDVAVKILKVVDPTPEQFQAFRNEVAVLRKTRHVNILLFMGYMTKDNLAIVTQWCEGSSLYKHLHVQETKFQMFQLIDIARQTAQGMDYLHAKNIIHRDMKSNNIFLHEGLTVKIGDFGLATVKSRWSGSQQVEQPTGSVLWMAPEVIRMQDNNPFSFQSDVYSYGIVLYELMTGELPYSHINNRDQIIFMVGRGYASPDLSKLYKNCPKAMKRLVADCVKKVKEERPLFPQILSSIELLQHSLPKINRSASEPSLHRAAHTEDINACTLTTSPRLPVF
Procedure, shortened: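 Cell-free recombinant kinase with specific fluorescent substrate, product separated by electrophoretic mobility shift; read 1 h after dosing. Primary screen at 25 uM in duplicate; hits then run in concentration-response up to 50 uM, fitted as loss of signal versus DMSO.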

[2] = target: human Protein Tyrosine Phosphatase Non-receptor Type 6 (PTPN6), PTPN6 (gene 5777) (UniProt P29350); assay: NVS_ENZ_hPTPN6: NovaScreen (NVS) Enzymatic Assay for human Protein Tyrosine Phosphatase Non-receptor Type 6 (PTPN6) (AID 2283210)
Procedure, shortened: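 Cell-free assay with recombinant PTPN6 expressed in SF9 cells, fluorescent substrate, product separated from substrate by electrophoretic mobility shift; read 1.33 hours after dosing. Primary screen in duplicate at 25 uM, actives retested in concentration series; DMSO baseline.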

[3] = target: human Protein Tyrosine Phosphatase Receptor Type F (PTPRF), PTPRF (gene 5792) (UniProt P10586); assay: NVS_ENZ_hPTPRF: NovaScreen (NVS) Enzymatic Assay for human Protein Tyrosine Phosphatase Receptor Type F (PTPRF) (AID 2283213)
Procedure, shortened: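 Cell-free fluorescence enzyme assay with recombinant protein and substrate; product separated by electrophoretic mobility shift. Read 1 h after dosing, single 25 uM duplicate screen, then concentration-response up to 50 uM; loss of signal vs DMSO.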

[4] = target: human Protein Tyrosine Phosphatase Receptor Type M (PTPRM), PTPRM (gene 5797) (UniProt P28827); assay: NVS_ENZ_hPTPRM: NovaScreen (NVS) Enzymatic Assay for human Protein Tyrosine Phosphatase Receptor Type M (PTPRM) (AID 2283215)
human Protein Tyrosine Phosphatase Receptor Type M (PTPRM), PTPRM (gene 5797), sequence (P28827 whole entry, looked up): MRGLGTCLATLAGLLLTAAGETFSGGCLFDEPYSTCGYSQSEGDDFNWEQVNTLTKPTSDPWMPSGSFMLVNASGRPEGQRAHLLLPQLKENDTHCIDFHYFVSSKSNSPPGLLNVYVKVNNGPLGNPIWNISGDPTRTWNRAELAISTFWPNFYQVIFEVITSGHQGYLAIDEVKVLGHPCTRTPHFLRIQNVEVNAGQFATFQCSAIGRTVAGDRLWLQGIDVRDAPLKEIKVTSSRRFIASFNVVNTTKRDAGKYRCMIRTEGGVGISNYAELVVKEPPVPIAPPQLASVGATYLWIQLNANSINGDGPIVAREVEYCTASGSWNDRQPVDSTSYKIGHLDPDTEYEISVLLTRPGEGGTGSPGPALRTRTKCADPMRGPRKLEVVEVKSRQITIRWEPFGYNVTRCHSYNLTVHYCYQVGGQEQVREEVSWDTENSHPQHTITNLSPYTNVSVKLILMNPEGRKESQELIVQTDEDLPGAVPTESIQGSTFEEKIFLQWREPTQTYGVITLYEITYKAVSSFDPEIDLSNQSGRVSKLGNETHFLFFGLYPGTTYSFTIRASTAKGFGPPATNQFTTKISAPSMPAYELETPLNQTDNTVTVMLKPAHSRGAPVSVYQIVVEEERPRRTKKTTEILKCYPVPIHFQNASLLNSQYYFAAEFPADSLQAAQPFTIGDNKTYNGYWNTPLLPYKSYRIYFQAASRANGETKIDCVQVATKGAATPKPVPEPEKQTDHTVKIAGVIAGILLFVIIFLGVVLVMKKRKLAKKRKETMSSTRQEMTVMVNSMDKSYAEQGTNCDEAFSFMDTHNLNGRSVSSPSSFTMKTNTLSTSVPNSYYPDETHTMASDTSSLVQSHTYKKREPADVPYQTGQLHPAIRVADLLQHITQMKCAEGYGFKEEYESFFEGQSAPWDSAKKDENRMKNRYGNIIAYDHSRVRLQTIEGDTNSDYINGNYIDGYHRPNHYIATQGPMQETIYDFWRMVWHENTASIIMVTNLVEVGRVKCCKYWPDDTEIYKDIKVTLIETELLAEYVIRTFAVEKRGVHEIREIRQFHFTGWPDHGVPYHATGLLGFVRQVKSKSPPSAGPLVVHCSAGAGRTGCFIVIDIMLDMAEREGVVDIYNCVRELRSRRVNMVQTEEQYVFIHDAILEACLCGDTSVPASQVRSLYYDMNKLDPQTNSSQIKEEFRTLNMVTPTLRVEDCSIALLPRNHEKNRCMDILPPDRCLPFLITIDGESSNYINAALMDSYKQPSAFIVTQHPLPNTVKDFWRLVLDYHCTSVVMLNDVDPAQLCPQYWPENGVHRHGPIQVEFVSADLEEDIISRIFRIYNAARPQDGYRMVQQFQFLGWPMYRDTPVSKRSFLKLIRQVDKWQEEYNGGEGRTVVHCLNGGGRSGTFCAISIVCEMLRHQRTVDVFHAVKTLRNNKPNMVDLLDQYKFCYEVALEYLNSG
Procedure, shortened: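 Cell-free recombinant PTPRM with fluorogenic substrate; product separated from substrate by electrophoretic mobility shift and read by fluorescence, 1.33 h after dosing. Primary screen single concentration (25 uM) in duplicate; actives retested in concentration series; loss of signal versus DMSO.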

[5] = target: human Sirtuin 1 (SIRT1), SIRT1 (gene 23411) (UniProt Q96EB6); assay: NVS_ENZ_hSIRT1: NovaScreen (NVS) Enzymatic Assay for human Sirtuin 1 (SIRT1) (AID 2283219)
human Sirtuin 1 (SIRT1), SIRT1 (gene 23411), sequence (Q96EB6 whole entry, looked up): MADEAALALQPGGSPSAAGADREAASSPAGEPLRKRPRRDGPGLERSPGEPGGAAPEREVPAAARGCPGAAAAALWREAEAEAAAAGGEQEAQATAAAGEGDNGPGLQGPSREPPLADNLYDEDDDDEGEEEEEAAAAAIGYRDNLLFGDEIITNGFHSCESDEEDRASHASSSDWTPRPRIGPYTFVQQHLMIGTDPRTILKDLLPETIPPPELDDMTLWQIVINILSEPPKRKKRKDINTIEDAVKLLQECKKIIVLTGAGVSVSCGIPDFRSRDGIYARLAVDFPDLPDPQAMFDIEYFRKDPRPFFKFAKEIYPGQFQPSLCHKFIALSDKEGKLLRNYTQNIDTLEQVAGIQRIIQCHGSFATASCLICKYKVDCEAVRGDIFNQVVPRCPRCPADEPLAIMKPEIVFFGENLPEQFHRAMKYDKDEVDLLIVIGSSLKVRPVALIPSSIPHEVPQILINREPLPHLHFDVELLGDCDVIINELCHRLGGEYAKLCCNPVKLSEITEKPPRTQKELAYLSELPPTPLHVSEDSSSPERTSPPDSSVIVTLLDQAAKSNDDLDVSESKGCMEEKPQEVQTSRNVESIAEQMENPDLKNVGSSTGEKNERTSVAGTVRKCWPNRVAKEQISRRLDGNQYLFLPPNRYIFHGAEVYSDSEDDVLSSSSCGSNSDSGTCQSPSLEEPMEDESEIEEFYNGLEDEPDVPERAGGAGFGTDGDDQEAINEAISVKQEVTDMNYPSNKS
Procedure, shortened: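 Cell-free recombinant SIRT1 with a fluorescent substrate; substrate and product separated by electrophoretic mobility shift and read by fluorescence intensity, 1 h after dosing. Primary screen at 25 uM in duplicate; hits re-run in concentration-response up to 50 uM, relative to DMSO.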

[6] = target: human Tyrosine Protein Kinase Receptor Tie-2 (Tie2), TEK (gene 7010) (UniProt Q02763); assay: NVS_ENZ_hTie2: NovaScreen (NVS) Enzymatic Assay for human Tyrosine Protein Kinase Receptor Tie-2 (Tie2) (AID 2283225)
Procedure, shortened: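 Recombinant human Tie2 kinase activity was read cell-free by fluorescence with electrophoretic mobility shift, 1 hour after dosing. The screen used 25 uM in duplicate, then concentration-response up to 50 uM. Signal loss was scored against DMSO.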

[7] = target: human Vascular Endothelial Growth Factor Receptor 1 (VEGFR1), FLT1 (gene 2321) (UniProt P17948); assay: NVS_ENZ_hVEGFR1: NovaScreen (NVS) Enzymatic Assay for human Vascular Endothelial Growth Factor Receptor 1 (VEGFR1) (AID 2283226)
Procedure, shortened: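 Cell-free assay of recombinant human VEGFR1 kinase with substrate, measured 1 h after dosing; fluorescence with electrophoretic mobility-shift separation of substrate and product, referenced to DMSO; primary screen at 25 uM in duplicate, actives then run in concentration series.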

[8] = target: human Protein Tyrosine Phosphatase Receptor Type C (PTPRC), PTPRC (gene 5788) (UniProt P08575); assay: NVS_ENZ_hPTPRC: NovaScreen (NVS) Enzymatic Assay for human Protein Tyrosine Phosphatase Receptor Type C (PTPRC) (AID 2283212)
Procedure, shortened: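 Yeast-extracted human PTPRC used in a cell-free colorimetric enzyme activity read-out, 1 h after dosing. Primary screen in duplicate at 25 uM; actives rerun in concentration-response up to 50 uM, DMSO as baseline.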

[9] = target: human Protein Tyrosine Phosphatase Non-receptor Type 2 (PTPN2), PTPN2 (gene 5771) (UniProt P17706); assay: NVS_ENZ_hPTPN2: NovaScreen (NVS) Enzymatic Assay for human Protein Tyrosine Phosphatase Non-receptor Type 2 (PTPN2) (AID 2283207)
human Protein Tyrosine Phosphatase Non-receptor Type 2 (PTPN2), PTPN2 (gene 5771), sequence (P17706 whole entry, looked up): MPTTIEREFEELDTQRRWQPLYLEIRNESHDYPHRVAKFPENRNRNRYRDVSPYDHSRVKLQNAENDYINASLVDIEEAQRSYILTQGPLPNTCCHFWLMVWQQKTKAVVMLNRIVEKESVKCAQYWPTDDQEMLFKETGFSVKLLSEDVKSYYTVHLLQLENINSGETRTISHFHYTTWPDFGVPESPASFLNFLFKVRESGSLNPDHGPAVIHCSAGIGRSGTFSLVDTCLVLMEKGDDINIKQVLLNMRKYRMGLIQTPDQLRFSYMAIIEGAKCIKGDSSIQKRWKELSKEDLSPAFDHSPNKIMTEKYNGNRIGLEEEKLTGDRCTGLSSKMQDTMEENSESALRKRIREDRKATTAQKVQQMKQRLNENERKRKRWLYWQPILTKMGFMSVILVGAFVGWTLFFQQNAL
Procedure, shortened: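 Cell-free recombinant enzyme with fluorescent substrate, product separated by electrophoretic mobility shift; read 1 h after dosing. Primary screen single concentration (25 uM) in duplicate; actives followed in concentration series; loss of signal versus DMSO.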

[10] = target: human Protein Tyrosine Phosphatase Non-receptor Type 4 (PTPN4), PTPN4 (gene 5775) (UniProt P29074); assay: NVS_ENZ_hPTPN4: NovaScreen (NVS) Enzymatic Assay for human Protein Tyrosine Phosphatase Non-receptor Type 4 (PTPN4) (AID 2283208)
Procedure, shortened: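 Cell-free assay of PTPN4 expressed in Sf9 cells, using a fluorescent substrate with product separated by mobility shift; read 1.33 h after dosing. Single-point screen at 25 uM, then concentration-response up to 50 uM. Loss of signal relative to DMSO.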

[11] = target: human Protein Tyrosine Phosphatase Non-receptor Type 9 (PTPN9), PTPN9 (gene 5780) (UniProt P43378); assay: NVS_ENZ_hPTPN9: NovaScreen (NVS) Enzymatic Assay for human Protein Tyrosine Phosphatase Non-receptor Type 9 (PTPN9) (AID 2283209)
Procedure, shortened: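 Sf9-expressed enzyme in a cell-free assay, fluorescence read 1.33 h after dosing with mobility-shift separation of substrate and product. Tested at 25 uM in duplicate, then up to 50 uM; signal loss versus DMSO.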

[12] = target: human Protein Tyrosine Phosphatase Receptor Type B (PTPRB), PTPRB (gene 5787) (UniProt P23467); assay: NVS_ENZ_hPTPRB: NovaScreen (NVS) Enzymatic Assay for human Protein Tyrosine Phosphatase Receptor Type B (PTPRB) (AID 2283211)
Procedure, shortened: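 Recombinant human PTPRB with a fluorescent substrate, product separated by electrophoretic mobility shift; read 1 h after dosing. Primary screen in duplicate at 25 uM; actives then retested in concentration series; loss of signal versus DMSO.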

[13] = target: human Rho Associated Coiled-coil Containing Protein Kinase 1 (ROCK1), ROCK1 (gene 6093) (UniProt Q13464); assay: NVS_ENZ_hROCK1: NovaScreen (NVS) Enzymatic Assay for human Rho Associated Coiled-coil Containing Protein Kinase 1 (ROCK1) (AID 2283214)
Procedure, shortened: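 Cell-free recombinant human ROCK1 activity assay; fluorescent substrate and product separated by electrophoretic mobility shift, read 1 h after dosing. Screened in duplicate at 25 uM; loss of signal versus DMSO baseline scored as inhibition.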

[14] = target: human Sirtuin 2 (SIRT2), SIRT2 (gene 22933) (UniProt Q8IXJ6); assay: NVS_ENZ_hSIRT2: NovaScreen (NVS) Enzymatic Assay for human Sirtuin 2 (SIRT2) (AID 2283217)
human Sirtuin 2 (SIRT2), SIRT2 (gene 22933), sequence (Q8IXJ6 whole entry, looked up): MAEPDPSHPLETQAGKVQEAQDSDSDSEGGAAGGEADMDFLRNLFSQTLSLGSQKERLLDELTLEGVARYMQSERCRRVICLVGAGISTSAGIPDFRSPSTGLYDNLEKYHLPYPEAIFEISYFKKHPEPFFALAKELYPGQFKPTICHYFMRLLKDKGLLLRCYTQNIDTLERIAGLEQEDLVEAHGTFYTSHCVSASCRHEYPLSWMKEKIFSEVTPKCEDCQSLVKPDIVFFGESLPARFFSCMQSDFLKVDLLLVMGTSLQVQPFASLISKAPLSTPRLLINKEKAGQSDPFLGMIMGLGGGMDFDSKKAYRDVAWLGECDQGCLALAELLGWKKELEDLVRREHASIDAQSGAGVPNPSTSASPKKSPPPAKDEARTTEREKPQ
Procedure, shortened: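 Cell-free recombinant human SIRT2, fluorescent substrate with product separated by electrophoretic mobility shift, 1 hr. Screened in duplicate at 25 uM; hits rerun singly in concentration-response up to 50 uM, relative to DMSO.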

[15] = target: human SRC Proto-Oncogene, Non-receptor Tyrosine Kinase (SRC), SRC (gene 6714) (UniProt P12931); assay: NVS_ENZ_hSRC: NovaScreen (NVS) Enzymatic Assay for human SRC Proto-Oncogene, Non-receptor Tyrosine Kinase (SRC) (AID 2283223)
Procedure, shortened: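 Cell-free kinase activity assay with fluorescent substrate, product separated by electrophoretic mobility shift, read 1 h after dosing. Duplicate single point at 25 uM, then concentration-response up to 50 uM; loss of signal versus DMSO.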

[16] = target: Tyrosine-protein phosphatase non-receptor type 13 (Homo sapiens) (UniProt Q12923); assay: NVS_ENZ_hPTPN13: NovaScreen (NVS) Enzymatic Assay for human Protein Tyrosine Phosphatase Non-receptor Type 13 (PTPN13) (AID 2283205)
Procedure, shortened: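 Cell-free assay of recombinant human PTPN13 with a fluorescent substrate, product separated by electrophoretic mobility shift and read 0.5 h after dosing. Primary screen at 25 uM in duplicate, then concentration-response up to 50 uM. Loss of signal fitted against DMSO.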

[17] = target: Tyrosine-protein phosphatase non-receptor type 14 (Homo sapiens) (UniProt Q15678); assay: NVS_ENZ_hPTPN14: NovaScreen (NVS) Enzymatic Assay for human Protein Tyrosine Phosphatase Non-receptor Type 14 (PTPN14) (AID 2283206)
Procedure, shortened: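 Cell-free recombinant human PTPN14 with fluorescent substrate, read 0.5 h after dosing by fluorescence and electrophoretic mobility shift separating substrate from product. Primary screen at 25 uM in duplicate; hits run to 50 uM maximum; loss of signal versus DMSO.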

[18] = target: human Vascular Endothelial Growth Factor Receptor 3 (VEGFR3), FLT4 (gene 2324) (UniProt P35916); assay: NVS_ENZ_hVEGFR3: NovaScreen (NVS) Enzymatic Assay for human Vascular Endothelial Growth Factor Receptor 3 (VEGFR3) (AID 2283229)
human Vascular Endothelial Growth Factor Receptor 3 (VEGFR3), FLT4 (gene 2324), sequence (P35916 whole entry, looked up): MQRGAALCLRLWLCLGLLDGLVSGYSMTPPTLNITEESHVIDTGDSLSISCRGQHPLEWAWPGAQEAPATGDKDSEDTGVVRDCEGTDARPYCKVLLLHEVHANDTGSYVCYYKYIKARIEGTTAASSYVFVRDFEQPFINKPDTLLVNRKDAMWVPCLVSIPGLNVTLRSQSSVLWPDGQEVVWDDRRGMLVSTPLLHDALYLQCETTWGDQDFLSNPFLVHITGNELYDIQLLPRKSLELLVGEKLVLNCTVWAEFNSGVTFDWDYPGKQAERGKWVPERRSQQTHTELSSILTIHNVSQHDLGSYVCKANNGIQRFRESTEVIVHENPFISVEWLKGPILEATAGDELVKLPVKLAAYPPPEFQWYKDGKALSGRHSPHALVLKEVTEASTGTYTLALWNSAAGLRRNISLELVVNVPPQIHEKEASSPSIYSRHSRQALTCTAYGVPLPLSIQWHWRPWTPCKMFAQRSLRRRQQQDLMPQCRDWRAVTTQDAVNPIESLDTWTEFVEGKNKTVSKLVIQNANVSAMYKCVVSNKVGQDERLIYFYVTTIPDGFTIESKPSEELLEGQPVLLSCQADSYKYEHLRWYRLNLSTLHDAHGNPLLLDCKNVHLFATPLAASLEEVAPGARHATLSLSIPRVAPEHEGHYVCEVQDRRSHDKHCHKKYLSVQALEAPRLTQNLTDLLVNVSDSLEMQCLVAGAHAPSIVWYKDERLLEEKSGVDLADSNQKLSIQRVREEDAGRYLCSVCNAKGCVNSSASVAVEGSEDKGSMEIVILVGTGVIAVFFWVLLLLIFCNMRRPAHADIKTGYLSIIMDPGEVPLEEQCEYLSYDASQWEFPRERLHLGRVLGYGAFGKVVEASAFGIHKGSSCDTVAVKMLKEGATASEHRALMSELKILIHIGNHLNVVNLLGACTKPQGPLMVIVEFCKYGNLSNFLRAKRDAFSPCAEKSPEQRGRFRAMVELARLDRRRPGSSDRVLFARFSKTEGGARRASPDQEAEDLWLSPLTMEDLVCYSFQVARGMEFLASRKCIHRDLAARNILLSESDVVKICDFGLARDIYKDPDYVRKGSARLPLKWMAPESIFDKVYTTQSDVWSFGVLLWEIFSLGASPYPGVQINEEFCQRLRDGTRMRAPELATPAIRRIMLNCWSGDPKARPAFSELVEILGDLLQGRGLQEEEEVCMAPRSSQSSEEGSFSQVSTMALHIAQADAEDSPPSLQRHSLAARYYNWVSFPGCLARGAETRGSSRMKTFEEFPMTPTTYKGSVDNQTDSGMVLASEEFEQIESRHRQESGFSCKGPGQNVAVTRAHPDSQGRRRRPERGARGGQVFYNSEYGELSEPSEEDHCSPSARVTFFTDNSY
Procedure, shortened: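 Cell-free recombinant VEGFR3 kinase reaction with fluorescent substrate, read 1 h after dosing by electrophoretic mobility shift separation of substrate and product. Single-concentration duplicate screen at 25 uM, then concentration-response up to 50 uM; loss of activity versus DMSO.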

[19] = target: rabbit Imidazoline 2 Central (I2C), CKB (gene 100009085) (UniProt P00567); assay: NVS_ENZ_rabI2C: NovaScreen (NVS) Enzymatic Assay for rabbit Imidazoline 2 Central (I2C) (AID 2283228)
Procedure, shortened: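 Rabbit brain membranes, cell-free; readout by filter-based scintillation counting 1.5 hours after dosing, loss of signal vs DMSO. Initial duplicate test at 25 uM, then concentration-response with 50 uM top concentration.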

[20] = target: human Tropomyosin Receptor Kinase A (TRKA), NTRK1 (gene 4914) (UniProt P04629); assay: NVS_ENZ_hTrkA: NovaScreen (NVS) Enzymatic Assay for human Tropomyosin Receptor Kinase A (TRKA) (AID 2283224)
Procedure, shortened: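 Recombinant human TrkA activity read after 1 h by fluorescence with electrophoretic mobility shift separating substrate and product. Primary screen in duplicate at 25 uM; actives were rerun in concentration-response up to 50 uM. Loss of signal versus DMSO.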

## O=C(O)CC(O)(CC(=O)O)C(=O)O
[1]
  outcome: inactive

## Oc1cc(Cl)c(Cl)cc1Cl
[2]
  outcome: inactive
[1]
  outcome: inactive

## Clc1cccc(Cl)c1Cl
[3]
  outcome: inactive
[4]
  outcome: inactive
[1]
  outcome: inactive
[5]
  outcome: inactive
[6]
  outcome: inactive
[7]
  outcome: inactive

## CN(C)C(=S)S
[8]
  AC50: 7.44 µM (active)

## N#Cc1cccnc1
[9]
  outcome: inactive
[10]
  outcome: inactive
[11]
  outcome: inactive
[12]
  outcome: inactive
[13]
  outcome: inactive
[14]
  outcome: inactive
[15]
  outcome: inactive
[6]
  outcome: inactive
[7]
  outcome: inactive

## CC(C)O.CC(C)O.OCCN(CCO)CCO.OCCN(CCO)CCO.[Ti]
[16]
  AC50: 3.51 µM (active)
[17]
  AC50: 2.29 nM (active)
[9]
  AC50: 2.29 nM (active)
[12]
  AC50: 0.00229 µM (active)
[3]
  AC50: 3.38 µM (active)
[4]
  AC50: 0.119 µM (active)
[1]
  outcome: inactive
[15]
  AC50: 2.29 nM (active)
[6]
  AC50: 3.53 µM (active)
[18]
  AC50: 21.8 µM (active)

## Nc1c(Oc2ccccc2)cc(O)c2c1C(=O)c1ccccc1C2=O
[7]
  AC50: 0.898 µM (active)

## CCCCCCCCCCCCOS(=O)(=O)O
[9]
  outcome: inactive
[1]
  AC50: 25 µM (active)
[6]
  AC50: 26.9 µM (active)

## OCCN(CCO)CCO
[5]
  outcome: inactive

## O=C1c2ccccc2C(=O)C1C(=O)C(c1ccccc1)c1ccc(Cl)cc1 (configuration not stated)
[12]
  AC50: 14.7 µM (active)
[6]
  AC50: 2.26 µM (active)
[18]
  AC50: 2.4 µM (active)

## C=C(C)C(=O)OCC(CC)CCCC (configuration not stated)
[7]
  outcome: inactive

## O=C(CBr)c1ccc(O)cc1
[12]
  outcome: inactive

## O=C(N[C@H]1CN2CCC1CC2)c1ccc2c(c1)OCCO2
[1]
  outcome: inactive
[6]
  outcome: inactive
[7]
  outcome: inactive
[18]
  outcome: inactive

## COc1ccccc1N
[2]
  AC50: 22.6 µM (active)
[8]
  AC50: 17.5 µM (active)
[5]
  AC50: 25.4 µM (active)
[19]
  outcome: inactive

## CCCCCCCCCCCCc1cccc(S(=O)(=O)O)c1
[16]
  AC50: 22.7 µM (active)
[11]
  AC50: 5.53 µM (active)
[12]
  AC50: 19.2 µM (active)
[8]
  AC50: 6.82 µM (active)
[4]
  AC50: 14.4 µM (active)
[1]
  AC50: 28.8 µM (active)
[20]
  AC50: 36.3 µM (active)
[6]
  AC50: 12.4 µM (active)
[7]
  AC50: 22.9 µM (active)
[18]
  AC50: 10.7 µM (active)

## COc1nn(C(=O)NS(=O)(=O)c2ccccc2OC(F)(F)F)c(=O)n1C
[12]
  AC50: 6.08 µM (active)
[6]
  AC50: 24.5 µM (active)
[18]
  AC50: 11.4 µM (active)

## O=c1oc2ccccc2c(O)c1C(CC(O)c1ccc(-c2ccc(Br)cc2)cc1)c1ccccc1 (configuration not stated)
[7]
  AC50: 16.9 µM (active)

## O=C(O)C1(c2ccc3c(c2)OC[C@H](Cc2ccc(-c4ccccc4)cc2)[C@H]3O)CCCC1
[13]
  outcome: inactive
